{
  "source": "paper PMC4336329",
  "about": "(PLoS ONE, 2015)",
  "note": "Hit rate of the full screen: of about 310,000 compounds, about 14,000 (4.5%) showed an effect of 50% or more. The effect is printed as a negative number. This is one part of a sample in which strong results are shown more often than they occur.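 Note: peak tail current of the secondary pulse compared with the same well before compound.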",
  "data": [
    {"target": "human ether-à-go-go-related gene (hERG) potassium channel (human, UniProt Q12809)", "sequence (Q12809 whole entry, looked up)": "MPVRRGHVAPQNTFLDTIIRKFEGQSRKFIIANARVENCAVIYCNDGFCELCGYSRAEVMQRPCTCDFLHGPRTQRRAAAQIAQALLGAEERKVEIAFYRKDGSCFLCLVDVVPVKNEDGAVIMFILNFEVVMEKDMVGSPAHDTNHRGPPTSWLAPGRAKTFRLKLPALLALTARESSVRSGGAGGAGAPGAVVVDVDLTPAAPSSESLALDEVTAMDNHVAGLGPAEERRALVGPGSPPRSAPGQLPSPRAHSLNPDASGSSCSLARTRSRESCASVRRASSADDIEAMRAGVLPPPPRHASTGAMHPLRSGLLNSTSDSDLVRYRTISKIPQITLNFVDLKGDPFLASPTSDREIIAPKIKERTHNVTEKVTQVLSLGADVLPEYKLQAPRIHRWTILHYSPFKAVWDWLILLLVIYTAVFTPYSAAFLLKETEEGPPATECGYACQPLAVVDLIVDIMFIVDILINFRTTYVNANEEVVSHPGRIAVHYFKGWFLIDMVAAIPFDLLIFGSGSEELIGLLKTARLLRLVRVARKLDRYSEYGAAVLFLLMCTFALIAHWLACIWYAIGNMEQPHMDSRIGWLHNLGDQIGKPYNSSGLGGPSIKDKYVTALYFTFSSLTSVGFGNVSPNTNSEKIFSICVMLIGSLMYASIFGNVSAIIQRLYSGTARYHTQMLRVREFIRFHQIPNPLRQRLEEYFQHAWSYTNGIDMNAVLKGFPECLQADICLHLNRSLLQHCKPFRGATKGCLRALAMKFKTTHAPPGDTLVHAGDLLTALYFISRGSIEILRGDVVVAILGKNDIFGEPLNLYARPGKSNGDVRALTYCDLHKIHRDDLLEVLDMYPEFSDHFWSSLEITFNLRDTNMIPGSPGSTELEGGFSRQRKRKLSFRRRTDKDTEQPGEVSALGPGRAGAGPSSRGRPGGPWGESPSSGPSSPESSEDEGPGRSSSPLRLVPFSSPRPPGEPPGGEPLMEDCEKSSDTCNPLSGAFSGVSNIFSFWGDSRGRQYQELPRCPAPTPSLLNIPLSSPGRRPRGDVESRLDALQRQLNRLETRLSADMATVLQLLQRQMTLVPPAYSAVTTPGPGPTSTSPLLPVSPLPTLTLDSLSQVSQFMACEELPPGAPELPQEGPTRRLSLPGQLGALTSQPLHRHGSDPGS", "assay": "primary screen, population patch clamp on CHO cells stably expressing hERG; higher = less effect of the substance", "units": {"hERG current change (%, negative = inhibition) at 10uM": "%"}, "values": [
      {"smiles": "O=C(c1ccc(-n2cncn2)c([N+](=O)[O-])c1)N1CCN(S(=O)(=O)c2ccc(F)c(F)c2)CC1", "hERG current change (%, negative = inhibition) at 10uM": -72.7},
      {"smiles": "CC(C)(C)c1ccc(C(=O)c2c[nH]c(C(=O)NCCc3ccccn3)c2)cc1", "hERG current change (%, negative = inhibition) at 10uM": 15.1},
      {"smiles": "CC1CCCC(C)N1S(=O)(=O)c1ccc(NC(=O)c2ccccc2C(=O)N2CCOCC2)cc1", "note": "(centres unmarked)", "hERG current change (%, negative = inhibition) at 10uM": -3.57},
      {"smiles": "Cn1c(SCc2ccc(Br)cc2)nnc1-c1ccccn1", "hERG current change (%, negative = inhibition) at 10uM": -19.4},
      {"smiles": "CCN(C(=O)COc1ccccc1C(=O)NCc1ccccc1)C1CCS(=O)(=O)C1", "note": "(centres unmarked)", "hERG current change (%, negative = inhibition) at 10uM": -22.1},
      {"smiles": "CS(=O)(=O)N1CCC(C(=O)N2CCC(Cc3ccccc3)CC2)CC1", "hERG current change (%, negative = inhibition) at 10uM": -15.1},
      {"smiles": "CN(C)CCCN=Cc1c(-c2ccccc2)[nH]n(-c2nc3ccccc3s2)c1=O", "hERG current change (%, negative = inhibition) at 10uM": -71},
      {"smiles": "COc1ccc(-n2cnc3cc(NCc4ccco4)ccc32)cc1", "hERG current change (%, negative = inhibition) at 10uM": -67.3},
      {"smiles": "COc1ccccc1N1CCN(CC(O)COc2cccc3ccccc23)CC1.Cl.O", "note": "(centres unmarked)", "hERG current change (%, negative = inhibition) at 10uM": -61},
      {"smiles": "COc1cc(NC(=O)Cc2c(C(=O)O)n(C)c3ccccc23)cc(OC)c1OC", "hERG current change (%, negative = inhibition) at 10uM": 35},
      {"smiles": "COCCCn1c(SCC(N)=O)nnc1-c1ccccc1", "hERG current change (%, negative = inhibition) at 10uM": -0.75},
      {"smiles": "CCCCC(=O)NC(c1ccco1)c1c(O)ccc2ccccc12", "note": "(centres unmarked)", "hERG current change (%, negative = inhibition) at 10uM": -2.6},
      {"smiles": "COc1ccc(C(=O)N2CCC(C(=O)N3CCN(c4ccc(OC)cc4)CC3)CC2)cc1", "hERG current change (%, negative = inhibition) at 10uM": -43.5},
      {"smiles": "COc1ccc([C@H]2CC(=O)C=C(c3cc(C(F)(F)F)cc(C(F)(F)F)c3)C2)cc1", "hERG current change (%, negative = inhibition) at 10uM": 4.42},
      {"smiles": "CN1CCN(Cc2nc3ccccc3c(=O)n2Cc2nc(-c3ccccc3F)cs2)CC1", "hERG current change (%, negative = inhibition) at 10uM": -71},
      {"smiles": "COc1cccc(/C=N/Nc2ncc(C(F)(F)F)cc2Cl)c1O", "hERG current change (%, negative = inhibition) at 10uM": 36.1},
      {"smiles": "Cc1cccc(NC(=O)CSCC(=O)Nc2cc(Cl)ccc2N2CCOCC2)c1", "hERG current change (%, negative = inhibition) at 10uM": -31},
      {"smiles": "COc1ccc(CCNC(=O)C2CCN(C(=O)c3cccc(Cl)c3)CC2)cc1OC", "hERG current change (%, negative = inhibition) at 10uM": 11.5},
      {"smiles": "c1ccc(Cc2nn3c(-c4ccncc4)nnc3s2)cc1", "hERG current change (%, negative = inhibition) at 10uM": -38.6},
      {"smiles": "COc1ccc(C(=O)c2coc3ccc(O)cc23)cc1", "hERG current change (%, negative = inhibition) at 10uM": 7.61},
      {"smiles": "Cc1ccccc1C(=O)Nc1cccc(C(=O)N/N=C/c2cc(Cl)cc([N+](=O)[O-])c2O)c1", "hERG current change (%, negative = inhibition) at 10uM": 7.34},
      {"smiles": "c1nc(N2CCCCC2)c2[nH]cnc2n1", "hERG current change (%, negative = inhibition) at 10uM": 9.4},
      {"smiles": "CCN1CCN(Cc2ccc(OC(F)(F)F)cc2)CC1", "hERG current change (%, negative = inhibition) at 10uM": -26.6},
      {"smiles": "Cc1ccc(S(=O)(=O)N(C)C)cc1NC(=S)NCCc1ccccn1", "hERG current change (%, negative = inhibition) at 10uM": 24.2},
      {"smiles": "Br.COc1ccc(Nc2nc(-c3sc(NC(C)=O)nc3C)cs2)cc1", "hERG current change (%, negative = inhibition) at 10uM": 3.32},
      {"smiles": "COc1cccc(/C=N/Nc2cc(Cl)nc(C)n2)c1O", "hERG current change (%, negative = inhibition) at 10uM": 20.8},
      {"smiles": "CCCCOC(=O)Nc1nc2ccc([N+](=O)[O-])cc2s1", "hERG current change (%, negative = inhibition) at 10uM": 15.1},
      {"smiles": "O=C(CN1CCCC1)Nc1ccc(NC(=O)Nc2ccccc2)cc1", "hERG current change (%, negative = inhibition) at 10uM": 6.42},
      {"smiles": "CC1CCCCC1NC1CCN(C)CC1", "note": "(centres unmarked)", "hERG current change (%, negative = inhibition) at 10uM": 23.9},
      {"smiles": "Cc1c(C(=O)NNC(=O)c2ccncc2)oc2ccccc12", "hERG current change (%, negative = inhibition) at 10uM": -5.92},
      {"smiles": "CN(C)c1ccc(NC(=O)c2ccc(COc3cccc(Cl)c3)o2)cc1", "hERG current change (%, negative = inhibition) at 10uM": 0.95},
      {"smiles": "O=C(NCc1ccccc1)C(c1ccccn1)N(C(=O)c1csnn1)c1ccccc1F", "note": "(centres unmarked)", "hERG current change (%, negative = inhibition) at 10uM": -5.45},
      {"smiles": "COc1ccc(/C=C/CN2CCN(CCc3ccccc3)C(CCO)C2)cc1", "note": "(centres unmarked)", "hERG current change (%, negative = inhibition) at 10uM": -71.9},
      {"smiles": "COc1ccc(OC)c(C2CC(c3ccc(NS(C)(=O)=O)cc3)=NN2C(=O)c2ccccc2)c1", "note": "(centres unmarked)", "hERG current change (%, negative = inhibition) at 10uM": -67.2},
      {"smiles": "CCN(CC)c1ccc(S(=O)(=O)N(CC)CC)cc1NC(=O)C1CCCC1", "hERG current change (%, negative = inhibition) at 10uM": -13.6},
      {"smiles": "Cc1cc(C(=O)N2CCc3ccccc3C2)n[nH]1", "hERG current change (%, negative = inhibition) at 10uM": 5.11},
      {"smiles": "CCN1CCN(C(c2ccccc2)c2nnnn2Cc2ccc3c(c2)OCO3)CC1.Cl", "note": "(centres unmarked)", "hERG current change (%, negative = inhibition) at 10uM": -39.1},
      {"smiles": "O=C(NNC(=O)c1ccc(Cl)c([N+](=O)[O-])c1)c1ccncc1", "hERG current change (%, negative = inhibition) at 10uM": 13.2},
      {"smiles": "CC(NS(=O)(=O)c1ccc(Cl)cc1)C(=O)NCCC1=CCCCC1", "note": "(centres unmarked)", "hERG current change (%, negative = inhibition) at 10uM": -5.41},
      {"smiles": "CC1(C)Cc2cccc(OCC(=O)N3CCN(c4ccc([N+](=O)[O-])cc4)CC3)c2O1", "hERG current change (%, negative = inhibition) at 10uM": -70.3},
      {"smiles": "CCOc1ccc(C(=O)NC2CC3CCCC(C2)N3CC(C)C)cc1", "note": "(centres unmarked)", "hERG current change (%, negative = inhibition) at 10uM": -41.1},
      {"smiles": "O=C1CCN(CCc2ccccc2)CCN1CCO", "hERG current change (%, negative = inhibition) at 10uM": -4.16},
      {"smiles": "CCCCN1C(=O)NC(=O)C2(Cc3c(nc4ccccn4c3=O)N3CCc4ccccc4C32)C1=O", "note": "(centres unmarked)", "hERG current change (%, negative = inhibition) at 10uM": -16.6},
      {"smiles": "Cc1ccc2c(c1)N(C(=O)CCC(=O)N1CCN(c3ccccn3)CC1)CC(C)O2", "note": "(centres unmarked)", "hERG current change (%, negative = inhibition) at 10uM": -46.1}
    ]}
  ]
}
